Source: PubChem BioAssay AID1159580 (chemical genetic matrix, 2015)
Values joined by “and” are separate entries in the source; they are usually repeats but may differ in a detail not shown here. Equal values may be shown once. The campaign covered roughly 5,500 compounds. About 2,000 (36%) were called active. Another 18% or so got no clear call; they are omitted. No stated cut-off is given here; in the data, active means normalized growth mostly below about 0.91 (no sharp cut-off); inconclusive means no clear call, values can overlap the other calls; inactive means mostly above about 0.92. Some of the results follow.

Experiment: chemical genetic growth profiling, strain panel (AID 1159580);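 further: tested at 20 µM; growth read once vehicle control cultures reached saturation at 30 °C; 1 = growth at the plate median or of vehicle wells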
Settings: S. cerevisiae deletion strains, growth OD

Measured: normalized growth

CCC(=O)O[C@H]1CCC2C3CCc4cc(O)ccc4C3CC[C@@]21C (stereo partly drawn)
0.968 (inactive) and 0.298 (active): locus YHR030C, strain SLT2, stronger effect = lower value
active: locus YAL013W, strain DEP1, stronger effect = lower value 0.7 | locus YDL074C, strain BRE1, stronger effect = lower value 0.447 | locus YDR159W, strain sac3, stronger effect = lower value 0.596 | locus YDR195W, strain ref2 0.209 | locus YDR392W, strain spt3, stronger effect = lower value 0.531 | locus YER155C, strain BEM2, stronger effect = lower value 0.295 | locus YGR229C, strain SMI1, stronger effect = lower value 0.584 | locus YHR079C, strain IRE1, stronger effect = lower value 0.538 | locus YJL095W, strain BCK1, stronger effect = lower value 0.756 and 0.227 | locus YJL129C, strain trk1, stronger effect = lower value 0.814 | locus YJL164C, strain tpk1, stronger effect = lower value 0.904
inactive: locus YAL021C, strain ccr4, stronger effect = lower value 0.97 | locus YAL026C, strain drs2, stronger effect = lower value 1 | locus YAL030W, strain snc1, stronger effect = lower value 0.988 | locus YBL061C, strain skt5, stronger effect = lower value 0.98 | locus YBR009C, strain hhf1, stronger effect = lower value 0.957 | locus YBR021W, strain FUR4, stronger effect = lower value 0.908 | locus YBR023C, strain chs3, stronger effect = lower value 0.981 | locus YBR171W, strain sec66, stronger effect = lower value 0.997 | locus YBR229C, strain ROT2, stronger effect = lower value 0.999 | locus YBR231C, strain swc5, stronger effect = lower value 0.974 | locus YBR279W, strain paf1, stronger effect = lower value 1 | locus YCL011C, strain gbp2, stronger effect = lower value 0.962 | locus YCL016C, strain dcc1, stronger effect = lower value 0.992 | locus YCL029C, strain bik1, stronger effect = lower value 0.994 | locus YCL061C, strain MRC1, stronger effect = lower value 0.991 | locus YCL069W, strain vba3, stronger effect = lower value 0.997 | locus YCR088W, strain abp1, stronger effect = lower value 0.991 | locus YDL005C, strain med2, stronger effect = lower value 0.966 | locus YDL035C, strain GPR1, stronger effect = lower value 0.975 | locus YDL040C, strain nat1, stronger effect = lower value 1 | locus YDL101C, strain DUN1, stronger effect = lower value 0.951 | locus YDL134C, strain PPH21, stronger effect = lower value 0.956 | locus YDL185W, strain tfp1, stronger effect = lower value 1.01 | locus YDL192W, strain arf1, stronger effect = lower value 1.01 | locus YDR001C, strain nth1, stronger effect = lower value 0.994 | locus YDR069C, strain doa4, stronger effect = lower value 0.97 | locus YDR101C, strain arx1, stronger effect = lower value 0.986 | locus YDR137W, strain rgp1, stronger effect = lower value 0.854 | locus YDR150W, strain NUM1, stronger effect = lower value 1 | locus YDR162C, strain NBP2, stronger effect = lower value 0.993 | locus YDR297W, strain sur2, stronger effect = lower value 0.989 | locus YDR318W, strain mcm21, stronger effect = lower value 1 | locus YDR334W, strain swr1, stronger effect = lower value 0.962 | locus YDR335W, strain msn5, stronger effect = lower value 0.99 | locus YDR388W, stronger effect = lower value 0.987 | locus YDR502C, strain sam2, stronger effect = lower value 0.997 | locus YEL003W, strain gim4, stronger effect = lower value 0.984 | locus YEL037C, strain rad23, stronger effect = lower value 0.995 | locus YEL061C, strain CIN8 (second series), stronger effect = lower value 0.969 | locus YEL061C, strain CIN8, stronger effect = lower value 0.999 | locus YER015W, strain faa2, stronger effect = lower value 0.988 | locus YER016W, strain bim1, stronger effect = lower value 0.996 | locus YER110C, stronger effect = lower value 1.02 | locus YER111C, strain swi4, stronger effect = lower value 0.974 | locus YER155C, strain BEM2 (second series), stronger effect = lower value 0.988 | locus YER167W, strain BCK2, stronger effect = lower value 0.933 | locus YFR010W, strain ubp6, stronger effect = lower value 0.956 | locus YGL078C, strain dbp3, stronger effect = lower value 1.01 | locus YGL086W, strain mad1, stronger effect = lower value 0.985 | locus YGL167C, strain pmr1, stronger effect = lower value 0.98 | locus YGL173C, strain kem1, stronger effect = lower value 0.986 | locus YGL227W, strain vid30, stronger effect = lower value 0.976 | locus YGL240W, strain doc1, stronger effect = lower value 0.972 | locus YGL248W, strain PDE1, stronger effect = lower value 0.961 | locus YGL253W, strain hxk2, stronger effect = lower value 1 | locus YGR135W, strain pre9, stronger effect = lower value 1.01 | locus YGR252W, strain gcn5, stronger effect = lower value 0.973 | locus YHR013C, strain ard1, stronger effect = lower value 0.885 | locus YHR027C, strain rpn1, stronger effect = lower value 0.992 | locus YHR079C, strain IRE1 (second series), stronger effect = lower value 1.01 | locus YHR094C, strain hxt1, stronger effect = lower value 0.997 | locus YHR129C, strain ARP1, stronger effect = lower value 0.932 | locus YHR142W, strain chs7, stronger effect = lower value 0.931 | locus YHR200W, strain rpn10, stronger effect = lower value 1.01 | locus YIL066C, strain RNR3, stronger effect = lower value 0.927 | locus YIL073C, strain SPO22, stronger effect = lower value 0.781 | locus YIL125W, strain kgd1, stronger effect = lower value 1 | locus YIR030C, strain dcg1, stronger effect = lower value 1 | locus YJL092W, strain hpr5, stronger effect = lower value 0.984 | locus YJL095W, strain BCK1 (second series), stronger effect = lower value 0.996 | locus YJL115W, strain asf1, stronger effect = lower value 0.988 | locus YJL134W, strain LCB3, stronger effect = lower value 0.993 | locus YJL154C, strain vps35, stronger effect = lower value 0.995 | locus YJL166W, strain qcr8, stronger effect = lower value 0.989 | locus YJL168C, strain set2, stronger effect = lower value 1 | locus YJL187C, strain SWE1 (second series), stronger effect = lower value 0.925
